Data reported in publication PMC4336329 (PLoS ONE, 2015).
Hit rate of the full screen: of about 310,000 compounds, about 14,000 (4.5%) showed an effect of 50% or more. The effect is printed as a negative number. Many of the other results were omitted from the sample, so strong results are more common in it than they were.

Target: human ether-à-go-go-related gene (hERG) potassium channel (human, UniProt Q12809)
Experiment: primary screen, population patch clamp on CHO cells stably expressing hERG; higher = less effect of the substance
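Further: peak tail current of the secondary pulse compared with the same well before compound.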

human ether-à-go-go-related gene (hERG) potassium channel, sequence (Q12809 whole entry, looked up): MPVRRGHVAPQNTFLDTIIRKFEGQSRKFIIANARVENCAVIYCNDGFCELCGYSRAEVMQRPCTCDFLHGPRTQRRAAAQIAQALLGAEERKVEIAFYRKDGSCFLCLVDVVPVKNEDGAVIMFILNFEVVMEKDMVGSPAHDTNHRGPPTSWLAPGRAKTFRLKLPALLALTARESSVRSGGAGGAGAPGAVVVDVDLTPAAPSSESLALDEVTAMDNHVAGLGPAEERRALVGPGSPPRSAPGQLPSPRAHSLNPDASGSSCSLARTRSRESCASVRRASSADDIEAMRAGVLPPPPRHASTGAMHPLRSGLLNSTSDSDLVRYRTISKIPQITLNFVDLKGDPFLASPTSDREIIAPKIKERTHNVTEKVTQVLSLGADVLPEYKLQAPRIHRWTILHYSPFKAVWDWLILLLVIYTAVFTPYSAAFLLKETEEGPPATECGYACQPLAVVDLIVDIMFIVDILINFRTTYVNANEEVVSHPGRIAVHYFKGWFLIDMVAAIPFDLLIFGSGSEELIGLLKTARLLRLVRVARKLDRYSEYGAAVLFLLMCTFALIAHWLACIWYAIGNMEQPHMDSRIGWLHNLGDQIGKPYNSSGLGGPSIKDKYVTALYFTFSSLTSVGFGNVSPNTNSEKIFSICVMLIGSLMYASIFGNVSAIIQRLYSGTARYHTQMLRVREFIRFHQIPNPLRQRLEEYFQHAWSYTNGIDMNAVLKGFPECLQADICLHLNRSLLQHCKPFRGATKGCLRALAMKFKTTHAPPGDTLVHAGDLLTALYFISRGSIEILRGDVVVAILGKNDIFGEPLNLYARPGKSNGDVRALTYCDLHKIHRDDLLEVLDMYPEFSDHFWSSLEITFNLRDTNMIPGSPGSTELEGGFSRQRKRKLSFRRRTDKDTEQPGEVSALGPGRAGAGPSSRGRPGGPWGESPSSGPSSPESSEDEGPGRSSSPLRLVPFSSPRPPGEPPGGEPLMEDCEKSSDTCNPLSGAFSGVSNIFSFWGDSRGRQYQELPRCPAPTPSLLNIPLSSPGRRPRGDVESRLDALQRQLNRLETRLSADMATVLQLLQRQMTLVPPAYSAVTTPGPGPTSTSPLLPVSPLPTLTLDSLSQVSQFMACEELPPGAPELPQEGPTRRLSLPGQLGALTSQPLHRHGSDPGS

In order of rising “hERG current change (%, negative = inhibition) at 10uM” value:
1. Fc1cccc(Cl)c1CSc1ccc(-c2cccnc2)nn1  -68.9%
2. Clc1cccc(CSc2ccc(-c3cccnc3)nn2)c1  -67.3%
3. N#C/C(=C\c1c(N2CCOCC2)nc2ccccn2c1=O)S(=O)(=O)c1ccccc1  -63.2%
4. Cc1ccc(S(=O)(=O)/C(C#N)=C/c2c(N3CCN(C)CC3)nc3ccccn3c2=O)cc1  -59.1%
5. O=[N+]([O-])c1cccc(-c2ccc(SCc3cccnc3)nn2)c1  -55%
6. CN1CCN(c2nc3ccccn3c(=O)c2/C=C(\C#N)S(=O)(=O)c2ccc(Cl)cc2)CC1  -51.9%
7. Clc1ccc(CSc2ccc(-c3cccnc3)nn2)cc1  -48.6%
8. CCN1CCN(c2nc3ccccn3c(=O)c2/C=C(\C#N)S(=O)(=O)c2ccccc2)CC1  -42.3%
9. N#C/C(=C\c1c(N2CCCCC2)nc2ccccn2c1=O)S(=O)(=O)c1ccccc1  -40.7%
10. Cc1ccc(S(=O)(=O)/C(C#N)=C/c2c(N3CCCCC3)nc3ccccn3c2=O)cc1  -29.9%
11. CN1CCN(c2nc3ccccn3c(=O)c2/C=C(\C#N)S(=O)(=O)c2ccccc2)CC1  -24.9%
12. c1ccc(CSc2ccc(-c3cccnc3)nn2)cc1  -13.7%
13. CCCCC1C(C#N)=C(C)NC2=C1C(=O)CC(C)(C)C2 (stereo not shown)  -9.68%
14. O=[N+]([O-])c1cccc(-c2ccc(SCc3ccccn3)nn2)c1  -6.25%
15. N#C/C(=C\c1c(N2CCN(Cc3ccccc3)CC2)nc2ccccn2c1=O)S(=O)(=O)c1ccccc1  0.944%
16. Fc1cccc(Cl)c1CSc1ccc(-c2ccco2)nn1  1.19%
17. N#C/C(=C\c1c(N2CCN(c3ccccc3)CC2)nc2ccccn2c1=O)S(=O)(=O)c1ccccc1  2.28%
18. N#Cc1c(NC(=O)COC(=O)c2ccc(S(=O)(=O)N3CCCC3)cc2)sc2c1CCCCC2  6.38%
19. Cc1csc(Nc2ccccc2C(F)(F)F)n1  6.46%
20. c1ccc(CSc2ccc(-c3cccnc3)nn2)nc1  6.82%
21. COc1ccc(CNC(=O)CCOc2ccc(C(C)(C)C)cc2)cc1  8.47%
22. c1cncc(CSc2ccc(-c3cccnc3)nn2)c1  9.04%
23. O=C(CSc1nc(NS(=O)(=O)c2ccccc2)cc(=O)[nH]1)Nc1ccc(F)cc1  10.7%
24. CC(C)c1ccc(OCC(=O)Nc2ccc(S(=O)(=O)Nc3ccccn3)cc2)cc1  10.7%
25. Clc1ccc(CNc2ncccn2)cc1  13.5%
26. CCOc1ccc(/C(O)=C2/C(=O)C(=O)N(CC3CCCO3)C2c2ccco2)cc1 (stereo not shown)  14.2%
27. O=C1NCCN1CCNS(=O)(=O)c1cc(C(F)(F)F)cc(C(F)(F)F)c1  17.2%
28. Cc1cc(C)nc(NC(=O)c2ccccc2O)n1  18.3%
